# Activity calls are given as the source filed them.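 The calls were made as follows, unless noted: active = inhibition above 20% together with a positive visual image hit; inconclusive = visual image hit but inhibition not above 20%; inactive = no visual image hit.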
# Tests used:
# [1] = inhibitors of TNFa-induced NFkB p65 translocation, primary screen, imaging, HUVEC, MLSMR starter and 10KST1 sets (AID 438); conditions: HUVEC TNFa-induced p65 nuclear translocation; cell count: measured here: nuclei count (cytotoxicity indicator), at 2.08 µM; inhibition: at 2 µM, stronger effect = higher value, 0% TNFa-plus-vehicle, 100% no-TNFa wells;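 also: compound added about 3h40 before a 20 min TNFalpha stimulation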;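 as to inhibition: signal is the nuclear over cytoplasmic p65 intensity ratio per well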
# [2] = endothelial E-selectin expression blockers – imaging, HUVEC, immunofluorescence, MLSMR starter and 10KST1 sets, primary screen (AID 487;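 active = visually confirmed hit in the image check and inhibition above 20%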;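 as to inhibition: signal is fraction of cell area covered by stained E-selectin grains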;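 as to nuclei count: 100% = median nuclei count of all wells on the same plate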); conditions: HUVEC TNFalpha-induced E-selectin immunofluorescence imaging, at 2 µM; inhibition: stronger effect = higher value; nuclei count: measured here: cell number, toxicity
# [3] = Primary imaging screen for DUSP6 inhibitors that restore phospho-Erk in transfected HeLa cells, chemical complementation (AID 609;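 active = compounds giving at least 50% inhibition in the cell-based MKP-3 phosphatase rescue imaging test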;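 as to inhibition: phospho-Erk level distribution per well compared with pooled transfected vehicle control wells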); conditions: HeLa MKP-3 transfected, phospho-Erk imaging KS statistic, at 10 µM, cells stimulated with TPA for 15 min
# [4] = target: Dual specificity protein phosphatase 6 (Homo sapiens) (UniProt Q16828); assay: as above; conditions: HeLa MKP-3 transfected, phospho-Erk imaging KS statistic; at 10 µM; stronger effect = higher value; cells stimulated with TPA for 15 min
# [5] = target: Voltage-gated potassium channel subunit beta-2 (Rattus norvegicus) (UniProt P62483); assay: inhibitors of rat Kvbeta2 reductase activity – biochemical, NADPH fluorescence, primary screen (AID 622;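 active = fluorescence slope higher than the sample average by over 3 SD, cut at about -0.22 in these data, passing the limit was not always enough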;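 also: slope of raw intensity against log time taken from 70 to 1610 s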); conditions: recombinant KvBeta, 4-cyanobenzaldehyde reduction, at 10 µM, stronger effect = higher value
# [6] = target: Voltage-gated potassium channel subunit beta-2 (Rattus norvegicus) (UniProt P62483); assay: enhancers of rat Kvbeta2 NADPH turnover – biochemical, NADPH fluorescence, primary screen (AID 623;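 active = NADPH fluorescence slope more negative than the mean of all samples by about 3 SD, 99.7% confidence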;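 also: fluorescence intensity change per second fitted from 20 to 320 s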); conditions: Recombinant KvBeta, NADPH fluorescence decrease slope, 10 min; at 10 µM; stronger effect = lower value
# [7] = target: Muscarinic acetylcholine receptor M4 (Homo sapiens) (UniProt P08173); assay: M4-linked GIRK flux change, two-sided – cell-based, HEK293 M4/GIRK, thallium flux, BTC-AM, M4 allosteric agonist project, primary screen (AID 625;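 active = fluorescence slope after compound addition differing from the mean of all tested samples at 99.7% confidence, mostly higher but some lower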;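 also: thallium influx through GIRK channels coupled to M4 in HEK293 cells with BTC-AM dye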); conditions: at 10 µM, actives lie on both sides
# [8] = inhibitors of larval lipid processing in zebrafish, primary screen, whole organism, PED6 fluorescence, gall bladder and intestine (AID 686;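 active = a full or partial loss of lipid-probe fluorescence in the fish gall bladder, intestine or both, judged by eye; inactive = no fluorescence loss, or compound toxic to the fish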;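 also: larvae 5 to 7 days old with five fish per well; signal comes from phospholipase A2 cleavage of quenched PED6 carried via bile; overnight exposure to compound and PED6 before scoring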); conditions: Zebrafish larvae PED6 lipid processing, fluorescence scoring; screened at 20 µM (by protocol)
# [9] = loss of swimming-algae plug formation – whole organism, Chlamydomonas reinhardtii, WT vs cilia-less mutant, absorbance, 96-well, primary screen (AID 463189;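 active = inhibition at or above 50% relative to wild type and mutant plate controls; inactive = inhibition below 50%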;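 also: 0% = wild type cc124 cells in DMSO and 100% = ciliumless bld1 mutant cells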); conditions: Chlamydomonas reinhardtii gravitaxis, OD600 absorbance, 2 days; at 10 µM; stronger effect = higher value
# [10] = measured here: cell density z-score
# [11] = measured here: nuclear c-Myc green intensity z-score
# [12] = measured here: nuclear pErk red intensity z-score, stronger effect = higher value
# Sequence of Dual specificity protein phosphatase 6 (Homo sapiens) (Q16828 whole entry, looked up): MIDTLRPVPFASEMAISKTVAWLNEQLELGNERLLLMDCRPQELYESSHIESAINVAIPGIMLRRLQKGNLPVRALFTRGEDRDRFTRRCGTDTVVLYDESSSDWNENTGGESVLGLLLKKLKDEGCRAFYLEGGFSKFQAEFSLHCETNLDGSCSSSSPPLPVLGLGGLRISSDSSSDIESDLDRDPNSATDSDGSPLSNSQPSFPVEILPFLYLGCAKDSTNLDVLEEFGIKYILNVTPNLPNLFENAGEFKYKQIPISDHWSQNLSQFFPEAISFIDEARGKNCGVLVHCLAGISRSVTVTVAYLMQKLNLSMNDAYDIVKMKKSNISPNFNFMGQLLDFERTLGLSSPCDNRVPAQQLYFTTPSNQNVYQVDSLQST
# Sequence of Muscarinic acetylcholine receptor M4 (Homo sapiens) (P08173 whole entry, looked up): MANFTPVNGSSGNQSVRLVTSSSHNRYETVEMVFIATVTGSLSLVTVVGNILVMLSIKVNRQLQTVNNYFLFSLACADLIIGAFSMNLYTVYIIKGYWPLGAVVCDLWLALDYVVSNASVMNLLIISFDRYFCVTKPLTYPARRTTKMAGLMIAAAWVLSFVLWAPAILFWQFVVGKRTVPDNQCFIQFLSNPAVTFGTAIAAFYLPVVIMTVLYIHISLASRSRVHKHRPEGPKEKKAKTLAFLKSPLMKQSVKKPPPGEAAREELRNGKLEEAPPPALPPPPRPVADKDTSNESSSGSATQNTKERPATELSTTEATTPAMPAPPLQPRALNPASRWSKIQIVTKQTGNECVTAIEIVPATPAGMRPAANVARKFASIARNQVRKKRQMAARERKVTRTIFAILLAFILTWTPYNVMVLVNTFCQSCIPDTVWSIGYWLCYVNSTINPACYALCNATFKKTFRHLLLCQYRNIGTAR
# Sequence of Voltage-gated potassium channel subunit beta-2 (Rattus norvegicus) (P62483 whole entry, looked up): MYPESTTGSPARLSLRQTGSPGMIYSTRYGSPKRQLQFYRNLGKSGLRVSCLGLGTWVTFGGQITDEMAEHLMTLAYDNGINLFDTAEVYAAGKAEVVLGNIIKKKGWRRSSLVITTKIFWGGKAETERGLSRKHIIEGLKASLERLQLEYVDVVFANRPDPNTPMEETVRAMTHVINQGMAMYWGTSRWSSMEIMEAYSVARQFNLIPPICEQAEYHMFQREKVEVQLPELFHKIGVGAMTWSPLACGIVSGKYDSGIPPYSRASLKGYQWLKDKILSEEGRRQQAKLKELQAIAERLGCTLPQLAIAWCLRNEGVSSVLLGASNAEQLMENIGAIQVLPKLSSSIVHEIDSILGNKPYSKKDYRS
smiles,measurement,setting,value
CSc1nc2sc3c(c2c2nnnn12)CCC3,cell count,[1],594
same,inhibition,[1],-5.2% (inactive)
same,inhibition,[2],-73% (inactive)
same,nuclei count,[2],143%
same,z-score,[3]; [10],-0.0727
same,z-score,[3]; [11],0.543
same,z-score,[3]; [12],0.37
same,inhibition,[4],1.63% (inactive)
same,fluorescence slope,[5],-0.441 (inactive)
same,NADPH fluorescence slope,[6],-0.000113 (inactive)
same,fluorescence slope,[7],0.00506 (inactive)
same,outcome,[8],inactive
same,inhibition,[9],17.9% (inactive)
CCCCN(CCCC)C(=O)CSc1nnc2n(C)c(=O)c3c4c(sc3n12)CCCC4,cell count,[1],496
same,inhibition,[1],-18.2% (inactive)
same,inhibition,[2],-94.2% (inactive)
same,nuclei count,[2],142%
same,z-score,[3]; [10],2.28
same,z-score,[3]; [11],-1.51
same,z-score,[3]; [12],-0.0585
same,inhibition,[4],7.93% (inactive)
same,fluorescence slope,[5],-0.463 (inactive)
same,NADPH fluorescence slope,[6],-4.6e-05 (inactive)
same,fluorescence slope,[7],0.00616 (inactive)
same,outcome,[8],inactive
same,inhibition,[9],84% (active)
CCCc1cc(Nc2c(C)n(C)n(-c3ccccc3)c2=O)n2c(nc3ccccc32)c1C#N,cell count,[1],336
same,inhibition,[1],-3.4% (inactive)
same,inhibition,[2],-170% (inactive)
same,nuclei count,[2],134%
same,z-score,[3]; [10],-1.08
same,z-score,[3]; [11],0.689
same,z-score,[3]; [12],-0.99
same,inhibition,[4],-6.59% (inactive)
same,fluorescence slope,[5],-0.48 (inactive)
same,NADPH fluorescence slope,[6],-2.2e-05 (inactive)
same,fluorescence slope,[7],0.00467 (inactive)
same,outcome,[8],inactive
same,inhibition,[9],0.457% (inactive)
CCOC(=O)c1[nH]c2ccc(F)cc2c1NC(=O)CCN1CCSCC1,cell count,[1],617
same,inhibition,[1],-1.1% (inactive)
same,inhibition,[2],-124% (inactive)
same,nuclei count,[2],130%
same,z-score,[3]; [10],-0.422
same,z-score,[3]; [11],0.0168
same,z-score,[3]; [12],1.05
same,inhibition,[4],1.42% (inactive)
same,fluorescence slope,[5],-0.455 (inactive)
same,NADPH fluorescence slope,[6],-0.000125 (inactive)
same,fluorescence slope,[7],0.00431 (inactive)
same,outcome,[8],inactive
same,inhibition,[9],-7.59% (inactive)
CCCn1c(SCC(N)=O)nc2c(c1=O)C1(CCCC1)Cc1ccccc1-2,cell count,[1],555
same,inhibition,[1],-8% (inactive)
same,inhibition,[2],20.3% (inactive)
same,nuclei count,[2],170%
same,z-score,[3]; [10],0.28
same,z-score,[3]; [11],0.545
same,z-score,[3]; [12],0.00156
same,inhibition,[4],1.98% (inactive)
same,fluorescence slope,[5],-0.386 (inactive)
same,NADPH fluorescence slope,[6],-5.2e-05 (inactive)
same,fluorescence slope,[7],0.00485 (inactive)
same,outcome,[8],inactive
same,inhibition,[9],-1.68% (inactive)
CN(C)c1cccc2c(S(=O)(=O)N3CCOCC3)cccc12,cell count,[1],607
same,inhibition,[1],-7.5% (inactive)
same,inhibition,[2],-24.7% (inactive)
same,nuclei count,[2],157%
same,z-score,[3]; [10],-2.51
same,z-score,[3]; [11],1.31
same,z-score,[3]; [12],-0.367
same,inhibition,[4],-9.91% (inactive)
same,fluorescence slope,[5],-0.275 (inactive)
same,NADPH fluorescence slope,[6],-7.8e-05 (inactive)
same,fluorescence slope,[7],0.00799 (inactive)
same,outcome,[8],inactive
same,inhibition,[9],-1.61% (inactive)
Cc1c(C)n(C(=O)CSc2nccn2C)c2ccccc12,cell count,[1],625
same,inhibition,[1],8.3% (inactive)
same,inhibition,[2],-34.7% (inactive)
same,nuclei count,[2],106%
same,z-score,[3]; [10],-0.766
same,z-score,[3]; [11],1.61
same,z-score,[3]; [12],0.593
same,inhibition,[4],1.63% (inactive)
same,fluorescence slope,[5],-0.416 (inactive)
same,NADPH fluorescence slope,[6],-3.5e-05 (inactive)
same,fluorescence slope,[7],0.00619 (inactive)
same,outcome,[8],inactive
same,inhibition,[9],-7.86% (inactive)
N#CCCN(C(=O)c1ccco1)c1ccccc1,cell count,[1],600
same,inhibition,[1],3.1% (inactive)
same,inhibition,[2],-91% (inactive)
same,nuclei count,[2],128%
same,z-score,[3]; [10],0.6
same,z-score,[3]; [11],-1.06
same,z-score,[3]; [12],-0.443
same,inhibition,[4],1.42% (inactive)
same,fluorescence slope,[5],-0.462 (inactive)
same,NADPH fluorescence slope,[6],-0.000111 (inactive)
same,fluorescence slope,[7],0.00534 (inactive)
same,outcome,[8],inactive
same,inhibition,[9],-5.86% (inactive)
O=C(CSc1nc2ccccc2c(=O)n1CC1CCCCC1)N1CCOCC1,cell count,[1],369
same,inhibition,[1],-5.3% (inactive)
same,inhibition,[2],-6.6% (inactive)
same,nuclei count,[2],136%
same,z-score,[3]; [10],-0.271
same,z-score,[3]; [11],-0.657
same,z-score,[3]; [12],-0.609
same,inhibition,[4],7.42% (inactive)
same,fluorescence slope,[5],-0.465 (inactive)
same,NADPH fluorescence slope,[6],-8.1e-05 (inactive)
same,fluorescence slope,[7],0.00433 (inactive)
same,outcome,[8],inactive
same,inhibition,[9],-8.49% (inactive)
CC1(C)CC(=O)C(C=Nc2ccc(Cl)cn2)=C(O)C1,cell count,[1],493
same,inhibition,[1],-2.2% (inactive)
same,inhibition,[2],-68.2% (inactive)
same,nuclei count,[2],114%
same,z-score,[3]; [10],0.174
same,z-score,[3]; [11],-1.57
same,z-score,[3]; [12],0.727
same,inhibition,[4],15.9% (inactive)
same,fluorescence slope,[5],-0.464 (inactive)
same,NADPH fluorescence slope,[6],-2.5e-06 (inactive)
same,fluorescence slope,[7],0.0108 (inactive)
same,outcome,[8],inactive
same,inhibition,[9],35.7% (inactive)
Cc1ccc(-n2ncc3c(NCCCOC(C)C)ncnc32)c(C)c1,cell count,[1],586
same,inhibition,[1],-13.1% (inactive)
same,inhibition,[2],45.2% (inactive)
same,nuclei count,[2],161%
same,z-score,[3]; [10],-1.65
same,z-score,[3]; [11],1.1
same,z-score,[3]; [12],-0.077
same,inhibition,[4],1.42% (inactive)
same,fluorescence slope,[5],-0.408 (inactive)
same,NADPH fluorescence slope,[6],-4.3e-05 (inactive)
same,fluorescence slope,[7],0.00603 (inactive)
same,outcome,[8],inactive
same,inhibition,[9],39% (inactive)
CCN(CC)CCCN1C(=O)C(=O)/C(=C(/O)c2ccccc2)C1c1cc(OC)ccc1OC (centres undefined),cell count,[1],414
same,inhibition,[1],-1.4% (inactive)
same,inhibition,[2],-75.8% (inactive)
same,nuclei count,[2],153%
same,z-score,[3]; [10],-0.00303
same,z-score,[3]; [11],-1.03
same,z-score,[3]; [12],1.76
same,inhibition,[4],1.48% (inactive)
same,fluorescence slope,[5],-0.469 (inactive)
same,NADPH fluorescence slope,[6],-0.000138 (inactive)
same,fluorescence slope,[7],0.00498 (inactive)
same,outcome,[8],inactive
same,inhibition,[9],32.7% (inactive)
CCN(CC)c1ccc(C2Nc3cccc4cccc(c34)N2)c(O)c1,cell count,[1],571
same,inhibition,[1],2.2% (inactive)
same,inhibition,[2],-102% (inactive)
same,nuclei count,[2],134%
same,z-score,[3]; [10],0.205
same,z-score,[3]; [11],-0.845
same,z-score,[3]; [12],-0.409
same,inhibition,[4],-0.584% (inactive)
same,fluorescence slope,[5],-0.397 (inactive)
same,NADPH fluorescence slope,[6],-7.3e-05 (inactive)
same,fluorescence slope,[7],0.00286 (inactive)
same,outcome,[8],active; no signal in gallbladder and intestine
same,inhibition,[9],40% (inactive)
